Measured values as given in PubChem BioAssay AID504582 (Broad Institute, 2011).
The whole screen tested about 340,000 compounds, of which about 2,300 (0.68%) were called active. Shown is part of a subset that was picked to be rich in actives. Unmarked numbers belong to inactive results. Cut-off read from the data, not from the text of the source: active = growth rescue above about 28% (passing the limit was not always enough); inconclusive = no clear call, values can overlap the other calls.

assay: rescue of yeast from PfHsp40 toxicity, primary screen, S. cerevisiae, ATP luminescence (AID 504582);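 note: yeast W303a lacking pdr1 and pdr3 grown in galactose medium; growth measured after three days at 30 °C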; conditions: S. cerevisiae expressing PfHsp40, growth rescue, at 12.5 µM, stronger effect = higher value

| Compound | growth rescue |
| --- | --- |
| CC(=NCc1ccco1)c1c(C(F)(F)F)[nH]n(-c2nc3ccccc3s2)c1=O | -0.486% |
| Cn1c(CCC(=O)OCC(=O)NCc2ccccc2Cl)nc(=O)c2ccccc21 | 1.08% |
| Cc1cc(NC(=O)CSCc2nc(-c3cccc(Cl)c3)oc2C)no1 | -0.561% |
| CCOC(=O)CNC(=O)CSc1ncccc1-c1nc2ccccc2[nH]1 | 0.257% |
| CC1(C)C2CCC1(C)C(OC(=O)CCn1ccnc1)C2 (configuration not stated) | -1.93% |
| COc1cc(/C=N/O)cc(Br)c1OCc1cccc(Cl)c1 | 157% (active) |
| CCOC(=O)c1sc(NC(=O)c2sc(C)nc2C)nc1C | -1.17% |
| c1ccc(C(=NNc2nc3ccccc3s2)c2ccccn2)cc1 | 223% (active) |
| COC(=O)[C@@H]1C[C@@]2(O)[C@H](O)[C@H](O)[C@H](O)C[C@H]2N1Cc1ccc(C(C)(C)C)cc1 | 29% (active) |
| CCN1CCN(C(=O)CN(C)S(=O)(=O)c2ccc3ccccc3c2)CC1 | -0.824% |
| Cc1ccc(NN=Nc2nc3c([nH]2)c(=O)n(C)c(=O)n3C)cc1 | -0.566% |
| CCCC1CCC(=NNC(=S)NCCc2ccccc2)CC1 (configuration not stated) | 1.29% |
| Cn1nccc1NC(=O)Nc1ccc(OC(F)(F)F)cc1 | -0.0415% |
| CSCCC(NC(=O)c1ccccc1)C(=O)N1CCN(Cc2ccc(Cl)cc2)CC1 (configuration not stated) | 0.474% |
| COC(=O)CN1C(=O)[C@H]2[C@@H](C3CC3)N3C(=O)CN(Cc4ccc(-c5ccccc5)cc4)C(=O)[C@@]3(Cc3ccccc3)[C@H]2C1=O | -1.17% |
| CN1CCN(C(=O)N2c3ccccc3CCc3ccccc32)CC1 | -1.45% |
| COc1ccc(N2CCN(C(=O)CNC(=O)c3ccc(C(C)(C)C)cc3)CC2)cc1 | -0.643% |
| Cn1c(CC2Sc3ccccc3NC2=O)nnc1SCC(=O)c1ccc(Cl)cc1 (configuration not stated) | -0.256% |
| Cc1ccc2c(c1)N(CC(=O)N1CCOCC1)C(=O)CO2 | -0.417% |
| CCc1ccc(NC(=O)c2ccc(Cn3cc([N+](=O)[O-])cn3)cc2)cc1 | -0.255% |
| O=C1C(C=NCC2CCCO2)=C(O)c2ccccc21 (configuration not stated) | 0.444% |

| Compound | growth rescue |
| --- | --- |
| CCCS(=O)(=O)N1CCN=C1SCc1cccc(F)c1 | 0.879% |
| Cc1ccc2[nH]c(C)c(CCNC(=O)NC3CCCCC3)c2c1 | -0.354% |
| COc1cc(C=NNC(=O)c2cccnc2)ccc1OC(=O)c1ccccc1F | 1.77% |
| Cc1cc(Cl)nc(NC(=O)Nc2cccc(Cl)c2)n1 | -0.042% |
| CC(C)(C)OC(=O)C[C@@H]1C/C=C\C[C@@H](CC(=O)N[C@H](CO)Cc2ccccc2)C(=O)NCCOC1=O | -0.196% |
| COc1ccc(C(=O)Nc2ccccc2C(=O)N/N=C/c2ccc(O)c(OC)c2)cc1 | 40.9% (active) |
| CCn1c(O)c2ccc(C(=O)N=NC(=O)c3cccnc3)cc2c1O | -1.24% |
| COC(=O)c1nc(NC(=O)c2ccc(C(C)(C)C)cc2)n[nH]1 | 0.045% |
| Cc1ccccc1NCC(=O)N/N=C\c1ccc([N+](=O)[O-])s1 | 406% (active) |
| CN(C)C(=O)CCC(=O)N1CCCCC1C(=O)Nc1ccc(Oc2ccccc2F)cc1 (configuration not stated) | 141% (active) |
| COc1ccc(OCC(O)CN(C)C(=O)C(C)Oc2ccccc2)cc1 (configuration not stated) | -0.614% |
| O=S(=O)(O)c1nc2ccccc2n1Cc1ccc(Cl)cc1Cl | 46.4% (active) |
| O=S(=O)(c1cccc(Cn2nnc(-c3ccc(F)cc3)n2)c1)N1CCOCC1 | 1.33% |
| O=C(O)c1cc2ccccc2c(=O)s1 | -1.29% |
| COc1cc(C(=O)NC2CCN(C)CC2)ccc1Nc1ncc2c(n1)N(C1CCC(O)CC1)CCC(=O)N2C (configuration not stated) | 44.4% (active) |
| COc1ccc(C(=O)N(C)CC(O)c2ccccc2)cc1OC1CCN(C(C)=O)CC1 (configuration not stated) | 2.54% |
| CCOc1ccc(NC(=O)C2CCN(C(=O)N3CCOc4ccccc43)CC2)cc1 | 2.49% |
| COc1ccc(C(CNC(=O)c2ccc(NS(=O)(=O)c3ccc(F)c(C)c3)cc2)N(C)C)cc1 (configuration not stated) | -1.73% |
| COc1ccc(Oc2cn[nH]c2-c2ccc(OC)cc2O)cc1 | 10.8% |
| CN(C(=O)c1ccc(NC(=O)Cc2cccc(NC(=O)C3CCN(C(=O)c4ccccc4)CC3)c2)cc1)C1CC1 | -0.0305% |
| CC1(C)C2CCC1(C)C(OC(=O)c1ccc(O)cc1)C2 (configuration not stated) | 518% (active) |

| Compound | growth rescue |
| --- | --- |
| CC(C)c1ccc(Nc2nnc(SCC(=O)c3nnc(-c4ccccc4)o3)s2)cc1 | 200% (active) |
| COc1ccc(CNC(=O)COC(=O)c2sccc2C)cc1OC | -0.071% |
| COc1ccc(N)c(C)c1 | -0.552% |
| O=C(CN1CCCC1)Nc1sc2c(c1C(=O)Nc1ccccc1)CCCC2 | 0.179% |
| CC(=O)c1ccc(OCC(O)CN2CCN(S(=O)(=O)c3cccc(Br)c3)CC2)cc1 (configuration not stated) | 26.4% (active) |
| Cc1noc(C)c1COc1ccc(C(=O)NCCOc2ccccc2)cc1 | 0.221% |
| COc1ccccc1/C=C1\SC(=O)N(CCC(=O)N(C)C2CCS(=O)(=O)C2)C1=O (configuration not stated) | -0.442% |
| O=C(O)CCCCOn1ccnc1 | -2.14% |
| S=C(NCCC1=CCCCC1)Nc1ccccc1 | 9.46% |
| Cc1ccccc1CSCCNC(=O)c1ccc(Cl)c(S(=O)(=O)N2CCOCC2)c1 | 1.98% |
| COc1ccc(N(C)S(=O)(=O)c2ccc3c(c2)CC(C)N3C(=O)C2CC2)c(OC)c1 (configuration not stated) | 2.19% |
| CC(=O)N(OCc1ccc(OC(C)C)c(Cl)c1)C(C)=O | -0.894% |
| O=C1Nc2cc(Cl)c(Cl)cc2N(O)N1c1cc(Cl)cc(Cl)c1 | 7.24% |
| CC(C)C[C@@H](N)c1nnc(SCC(=O)c2ccc(Cl)cc2)o1 | -0.522% |
| COc1ccc(C2OC(=O)CC2C(=O)NC(C)C)cc1 (configuration not stated) | -0.42% |
| Cc1ccc(C(=O)N2CC(=O)Nc3ccc(F)cc3C2c2ccc(F)cc2)cc1 (configuration not stated) | 1.27% |
| COCCN(C(=O)c1ccccc1F)c1c(N)n(Cc2ccccc2)c(=O)[nH]c1=O | -0.643% |
| CCC(C(=O)NCCC(C)C)N(Cc1ccccc1Cl)C(=O)c1snc(C(N)=O)c1N (configuration not stated) | 0.982% |
| O=C(NNC(=O)c1cc(S(=O)(=O)N2CCCCC2)ccc1Cl)c1ccccc1O | 91.7% (active) |
| COc1cc(OC)nc(N/N=C(\c2ccccc2)c2ccncc2)n1 | 0.409% |
